Results filed as inconclusive are left out. Entries that show only a call come without a potency. The source made the active and inactive calls. Calls follow the shape of the dose curve; as a rule, active = well fitted activation curve with a large enough effect; inconclusive = small, poorly fitted or top-dose-only effect; inactive = no such curve, though single readings can be large or run the other way.
Potency is read from the fitted curve at half-maximal effect.

The nature of the experiment: qHTS assay for re-activators of p53 using a Luc reporter: Hit Validation with no p53 Expressed. The note with it: p53-null cells, luciferase reporter counter-screen; series mostly up to 46.1 µM. In short, it runs like this: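 Without p53 expression, cells (1000/well, Opti-MEM + 10% FBS) were exposed 24 h at 37 deg C to compounds in a 1:5 series from 10 mM stock (top 46.1 µM in well). Luminescent signal read 10 min after Amplite addition; actives flag unspecific activation.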
On the technique in general: In qHTS, concentration-response curves come from the screen itself.
As for `O=C(NCc1ccco1)c1noc2c1CCCC2`, the Potency entry was “inactive”. The same measure for `CCOc1ccc(C(O)Cc2nc3ccccc3n2C)cc1` (stereo not given): “inactive”; for `COCC(C)NC(=O)C1CC(=O)N(c2ccc(C)cc2)C1` (stereo not given): “inactive”; for `CC(/C=N/Nc1nc2ccccc2[nH]1)=C\c1ccccc1`: 116 nM (active). As for `CCOP(=O)(OCC)C(NC(=O)Nc1ccccc1)C(N)=O` (stereo not given), the Potency entry is “inactive”.

For `O=C(COC(=O)c1cccnc1Cl)Nc1ccc(N2CCCCC2)cc1`, the Potency result was “inactive”. The same measure for `Cc1ccc(NC(=O)c2cc(C)n(-c3ccccc3)c2C)cc1`: “inactive”; for `O=C(Nc1ccc(NC(=O)C23CC4CC(CC(C4)C2)C3)cn1)c1ccco1`: “inactive”; for `CC(=O)Nc1ccc2oc(-c3ccccc3Br)nc2c1`: “inactive”. The same measure for `CC(C)NC(=S)N1CCN(S(C)(=O)=O)CC1`: “inactive”.

Turning to `N#C/C(=C/c1ccccc1[N+](=O)[O-])c1nc(C2CC2)cs1`, the Potency result was “inactive”.

As for `Cc1ccc(-c2nc3ccccc3o2)cc1NC(=O)c1ccc2c(c1)OCO2`, the Potency result was “inactive”.

In the case of `Oc1c(CN2CCOCC2)cc(COCc2ccccc2)c2cccnc12`, the Potency entry is “inactive”. Then `C/C(=N\NC(=O)c1cccs1)C(C)(C)C`, with “inactive”; and `Cc1c(/C(O)=C2/C(=O)C(=O)N(Cc3cccnc3)C2c2cccs2)cnn1-c1ccccc1` (stereo not given), with “inactive”. The same measure for `Cc1cc(C(=O)Nc2nc3c(s2)CCCC3)cs1`: “inactive”; for `O=C(CC1CCCCC1)NCc1ccc(Cl)cc1`: “inactive”; for `C(=N\Nc1nc2ccccc2s1)/c1ccc2c(c1)OCO2`: “inactive”.

Take `N#C/C(Cn1c[n+](NC(=O)Nc2ccccc2)cn1)=N/O`: the Potency result was “inactive”. The same measure for `Cc1cccc(C(=O)OCC(=O)N2CCCCCC2)c1O`: “inactive”.

These data come from PubChem BioAssay AID624331 (National Center for Advancing Translational Sciences (NCATS), 2012).
